36 sequences from paper PMC5700166 can be followed below.

The target of the first assay is T1, GST-Co-NF-kB (Capsaspora owczarzaki, UniProt F1ARL5 200-546).
T1 sequence: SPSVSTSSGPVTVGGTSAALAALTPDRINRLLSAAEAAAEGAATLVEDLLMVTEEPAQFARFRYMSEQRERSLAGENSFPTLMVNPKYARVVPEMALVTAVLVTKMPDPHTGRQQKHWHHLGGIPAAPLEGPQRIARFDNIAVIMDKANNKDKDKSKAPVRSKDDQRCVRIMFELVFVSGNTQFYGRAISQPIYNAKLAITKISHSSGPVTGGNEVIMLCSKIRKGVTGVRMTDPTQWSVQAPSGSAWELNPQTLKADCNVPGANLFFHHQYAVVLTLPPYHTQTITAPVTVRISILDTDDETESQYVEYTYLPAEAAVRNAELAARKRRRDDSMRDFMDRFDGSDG
Put plainly: protein-binding microarray (PBM); PBM: ~300 nM protein, 6 mM HEPES pH 7.8, 80 mM KCl, 0.5 mM EDTA, 0.5 mM EGTA, 6% glycerol, 35 ng/ul poly-dIdC, 1% milk, 1 h, room temperature; Ap Aiptasia and Nv Nematostella (sea anemones) / Co Capsaspora / Aq Amphimedon (sponge) / Dm Drosophila / Hu human; RHD is the Rel homology domain; high values mean tight binding. Conditions: dsDNA, one strand shown.
On to “CCGATTAACATCAGGGAACTTTATGATGTTAATCGGGTCTTGATTCGCTTGACGCTGCTG”, for which the binding signal stood at 2.81 z-score.

As for “CCGATTAACATCAGACCTCCCCCTGATGTTAATCGGGTCTTGATTCGCTTGACGCTGCTG”, the binding signal was 5.48 z-score.

The next assay deals with T2, GST-Dm-Relish (Drosophila melanogaster, UniProt Q94527 99-473).
T2 sequence: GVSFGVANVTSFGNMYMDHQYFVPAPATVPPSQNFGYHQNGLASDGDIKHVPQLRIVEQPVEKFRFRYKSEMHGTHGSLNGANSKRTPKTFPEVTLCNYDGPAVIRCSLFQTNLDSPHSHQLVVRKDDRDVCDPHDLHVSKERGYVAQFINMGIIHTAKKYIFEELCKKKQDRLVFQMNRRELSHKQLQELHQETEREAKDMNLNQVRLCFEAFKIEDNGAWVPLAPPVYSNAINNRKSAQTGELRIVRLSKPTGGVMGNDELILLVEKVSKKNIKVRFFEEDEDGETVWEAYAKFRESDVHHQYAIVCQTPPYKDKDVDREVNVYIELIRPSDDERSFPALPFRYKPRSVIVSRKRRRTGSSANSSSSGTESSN
The assay is described as above. Conditions: dsDNA, one strand shown.
For the sequence “CCGATTAACATCAAGGGGGTAAATGATGTTAATCGGGTCTTGATTCGCTTGACGCTGCTG”, the binding signal was 2.72 z-score. “CCGATTAACATCAGGGAAAACGATGATGTTAATCGGGTCTTGATTCGCTTGACGCTGCTG”: the binding signal was 1.18 z-score. On the same count and under the same terms, then “CCGATTAACATCAATCTACCCCCTGATGTTAATCGGGTCTTGATTCGCTTGACGCTGCTG”, with 2.3 z-score. The same measure, in the same setting: then “CCGATTAACATCAATATAGTCCCTGATGTTAATCGGGTCTTGATTCGCTTGACGCTGCTG”, with 1.16 z-score; and “CCGATTAACATCACTAAATTCCCTGATGTTAATCGGGTCTTGATTCGCTTGACGCTGCTG”, with 3.63 z-score. Turning to “CCGATTAACATCAATTCCCAAGGTGATGTTAATCGGGTCTTGATTCGCTTGACGCTGCTG”, the binding signal came to 1.17 z-score. In turn, “CCGATTAACATCAGGGAAAACCATGATGTTAATCGGGTCTTGATTCGCTTGACGCTGCTG” displayed a binding signal of 5.57 z-score. Sequence “CCGATTAACATCAAGCAATTCCCTGATGTTAATCGGGTCTTGATTCGCTTGACGCTGCTG” had a binding signal of 1.23 z-score. The same measure, in the same setting: then “CCGATTAACATCAGGGGATCTACTGATGTTAATCGGGTCTTGATTCGCTTGACGCTGCTG”, with 9.02 z-score. Same read-out and setting: the figure for “CCGATTAACATCAGGGAGCCCCCTGATGTTAATCGGGTCTTGATTCGCTTGACGCTGCTG” is 9.12 z-score; for “CCGATTAACATCAAAAAAACCCATGATGTTAATCGGGTCTTGATTCGCTTGACGCTGCTG” it is 6.31 z-score; for “CCGATTAACATCAGGGAAAGAACTGATGTTAATCGGGTCTTGATTCGCTTGACGCTGCTG” it is 6.83 z-score. As to “CCGATTAACATCAGGGATTTTCATGATGTTAATCGGGTCTTGATTCGCTTGACGCTGCTG”, the binding signal worked out at 6.05 z-score. Take “CCGATTAACATCACTTTACCCCCTGATGTTAATCGGGTCTTGATTCGCTTGACGCTGCTG”: the binding signal came to 2.27 z-score.

“CCGATTAACATCAAGGGGGAGGGTGATGTTAATCGGGTCTTGATTCGCTTGACGCTGCTG” showed a binding signal of 3.15 z-score.

For “CCGATTAACATCAGGGAATCCACTGATGTTAATCGGGTCTTGATTCGCTTGACGCTGCTG”, the binding signal came to 7.85 z-score.

Regarding “CCGATTAACATCAAGGGGGGTGGTGATGTTAATCGGGTCTTGATTCGCTTGACGCTGCTG”, the binding signal amounted to 4.12 z-score. “CCGATTAACATCAGGGGGTCTACTGATGTTAATCGGGTCTTGATTCGCTTGACGCTGCTG” came in with a binding signal of 7.11 z-score. The sequence “CCGATTAACATCAGGCGATTCCCTGATGTTAATCGGGTCTTGATTCGCTTGACGCTGCTG” gave a binding signal of 2.34 z-score. Sequence “CCGATTAACATCACATTCTCCCCTGATGTTAATCGGGTCTTGATTCGCTTGACGCTGCTG” came in with a binding signal of 1.55 z-score.

Consider “CCGATTAACATCAGGGGGGGTGATGATGTTAATCGGGTCTTGATTCGCTTGACGCTGCTG”, for which the binding signal worked out at 4.26 z-score.

“CCGATTAACATCAAGTATTCCCATGATGTTAATCGGGTCTTGATTCGCTTGACGCTGCTG”: the binding signal is 2 z-score.

Sequence “CCGATTAACATCAGGGAAATATATGATGTTAATCGGGTCTTGATTCGCTTGACGCTGCTG” gave a binding signal of 1.94 z-score.

“CCGATTAACATCAAAAATCACCCTGATGTTAATCGGGTCTTGATTCGCTTGACGCTGCTG” yielded a binding signal of 7.81 z-score. Same read-out and setting: then “CCGATTAACATCACCCAACCCCCTGATGTTAATCGGGTCTTGATTCGCTTGACGCTGCTG”, with 4.3 z-score. Turning to “CCGATTAACATCACGAAAATCCCTGATGTTAATCGGGTCTTGATTCGCTTGACGCTGCTG”, the binding signal was 6.19 z-score. “CCGATTAACATCACCTTCCCCCCTGATGTTAATCGGGTCTTGATTCGCTTGACGCTGCTG”: the binding signal came out at 3.79 z-score. Turning to “CCGATTAACATCAGGGATTTCTATGATGTTAATCGGGTCTTGATTCGCTTGACGCTGCTG”, the binding signal was determined as 5.1 z-score. Consider “CCGATTAACATCACAGGGAAAAATGATGTTAATCGGGTCTTGATTCGCTTGACGCTGCTG”, for which the binding signal amounted to 1.6 z-score. “CCGATTAACATCAGGGTAAAACCTGATGTTAATCGGGTCTTGATTCGCTTGACGCTGCTG” displayed a binding signal of 3.45 z-score. “CCGATTAACATCAGGAATACCCCTGATGTTAATCGGGTCTTGATTCGCTTGACGCTGCTG” registered a binding signal of 6.46 z-score. “CCGATTAACATCAGGGGTTACACTGATGTTAATCGGGTCTTGATTCGCTTGACGCTGCTG” returned a binding signal of 2 z-score. “CCGATTAACATCAGGGAATATTATGATGTTAATCGGGTCTTGATTCGCTTGACGCTGCTG” came in with a binding signal of 3 z-score. On the same count and under the same terms, then “CCGATTAACATCAGGGGGTGTACTGATGTTAATCGGGTCTTGATTCGCTTGACGCTGCTG”, with 8.3 z-score.

“CCGATTAACATCAGGGAACTTTATGATGTTAATCGGGTCTTGATTCGCTTGACGCTGCTG”: the binding signal was 4.83 z-score.

Consider “CCGATTAACATCAGACCTCCCCCTGATGTTAATCGGGTCTTGATTCGCTTGACGCTGCTG”, for which the binding signal stood at 2.4 z-score.
